Screening results from PubChem BioAssay.
The list is not random: actives were taken first. Their share in the collection is about 3.7%.
RE007 growth inh: less growth of the S. pombe RE007 Vpr strain; AID 651644; 0.21% of 360,000 active; Potency, µM (series often up to 92.2 µM), without a hit: at the highest dose activity change, negative = less growth, actives largely listed as inhibitors; S. pombe RE007 Vpr strain, BacTiter-Glo ATP luminescence, 24 h; active means well fitted falling curve with a large enough effect; inconclusive means small, poorly fitted or top-dose-only effect; inactive means no such curve, though single readings can be large or run the other way; further: nearly all actives have a fitted effect of over 50% in size
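Fission yeast RE007 carrying one integrated HIV-1 vpr copy, seeded at OD 0.01 in PMG+AL medium with 23 nL pinned compound. Grown 24 h at 30 degrees; viability read by BacTiter-Glo luminescence after 5 min.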
FMDV inh: antivirals against foot and mouth disease virus. FMDV antiviral cell-based qHTS. Potency, µM (series often up to 57.9 µM), inactives show at the highest dose activity change, negative = inhibition, usual class: inhibitors. 1.2% of 410,000 active; calls by dose curve; tested in HEK293T cells; further: read-out not given here; nearly all actives have a fitted effect of over 45% in size
TbPYK inhibitor: T. brucei pyruvate kinase inhibition; 0.12% of 410,000 active; Q57TT1; AID 624173; Potency, µM (doses to about 76.8 µM), for the others: top-dose activity, negative = inhibition, most hits filed as inhibitors; TbPYK enzyme, Kinase-Glo Plus ATP luminescence, 45 min; further: nearly all actives have a fitted effect of over 50% in size
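Activity of T. brucei pyruvate kinase was followed by Kinase-Glo Plus luminescence after the enzyme reacted 45 min at room temperature with 130 uM ADP (final) and substrate. Test compounds were added before ADP at multiple concentrations.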
Sm TGR inh: S. mansoni TGR enzyme inhibition; 3% of 360,000 active; AID 485364; Potency, µM (doses to about 114 µM), for the others: top-dose activity change, negative = inhibition, most hits filed as inhibitors; purified TGR, DTNB reduction, TNB absorbance 405 nm; further: nearly all actives have a fitted effect of over 60% in size
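TGR 20 nM + NADPH 100 uM (dispensed conc.), cpd preinc 15 min RT; start with NADPH (500 uM addition) then DTNB (15 mM addition). Kinetic TNB absorbance, 405 nm filter. Four-parameter Hill fit across titration.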
* marks the source's active call; other numbers are inactive results; ? = inconclusive; / = no result given. Unless noted, the call rests on the fitted dose curve; in most records, active means well fitted curve in the direction sought with a large enough effect; inconclusive means small, poorly fitted or top-dose-only effect, or another doubt; inactive means no such curve, though single readings can be large; an effect the other way counts as inactive or inconclusive. On the % scale 0 is the no-effect control and ±100 the full control effect; potency means the concentration at half of the fitted maximal effect.

SMILES	RE007 growth inh	FMDV inh	TbPYK inhibitor	Sm TGR inh
C=CCn1c(C)cc(C(=O)CN2C(=O)c3ccccc3S2(=O)=O)c1C	36.3%	39.8µM*	4.7%	-10.4%
Cc1ccc(/C=C/S(=O)(=O)NCC(=O)OCC(=O)Nc2c(F)cccc2F)cc1	8.5%	-6.2%	-4.6%	28.2µM*
COc1cc(SC#N)ccc1N=Cc1c(C)[nH]n(-c2ccc(C)c(C)c2)c1=O	-29.1%	12.6µM*	-18.6%	5.7%
CCOC(=O)c1ccc(N2C(=O)C3C(C2=O)C(C(=O)c2ccc(Cl)cc2)N2CCCC32)cc1 (stereo not drawn)	?	-22.8%	-8.4%	15.8µM*
COc1cc(CN2CCNC(=O)C2CC(=O)NCCC2=CCCCC2)cc(OC)c1 (stereo not drawn)	0.0%	12.9%	-1.6%	39.8µM*
CC(=O)c1sc(NC(=O)C2(F)C(F)(F)C(F)(F)C(F)(F)C(F)(F)C2(F)F)nc1C	-10.9%	/	-3.1%	50.1µM*
COc1ccc(C(C[N+](=O)[O-])c2c(-c3ccccc3)cc3ccccn23)c(OC)c1 (stereo not drawn)	?	-7.9%	2.2%	56.2µM*
Nc1c(Cl)cc(C2=NCCn3c2c2ccc([N+](=O)[O-])cc2[n+]3[O-])cc1Cl	-10.1%	-15.3%	-11.4%	39.8µM*
CC(C)Cn1c(/C=C/c2ccco2)nc2ccccc21	1.0%	-9.1%	-18.6%	7.94µM*
CC(C)C(C(=O)NCC1CCCO1)N(Cc1ccccc1)C(=O)CNS(=O)(=O)c1ccccc1 (stereo not drawn)	25.1%	-4.6%	2.1%	7.08µM*
O=c1[nH]c2ccc(Br)cc2c(-c2ccccc2)c1CN1CCOCC1	5.0%	-24.3%	-2.0%	35.5µM*
COc1ccc(NC(=O)c2cc(C3CCCCN3C(=O)Cc3ccc(N(C)C)cc3)on2)c(C)c1 (stereo not drawn)	-5.7%	?	-2.8%	/
O=C1C(NS(=O)(=O)c2cccs2)=C(N2CCOCC2)C(=O)c2ccccc21	-3.9%	?	-11.6%	?
CCOc1ccccc1NC(=O)CSc1nnc(-c2ccccc2Cl)n1Cc1ccco1	29.1%	0.0%	-7.6%	50.1µM*
N#C/C(=C\c1c(Oc2ccc(Cl)cc2)nc2ccccn2c1=O)C(=O)NC1CCS(=O)(=O)C1 (stereo not drawn)	-4.9%	20µM*	-8.3%	-16.5%
COc1ccccc1-c1cncnc1NCCNC(C)=O	/	-10.3%	/	/
O=C(CSc1nc2ccsc2c(=O)n1Cc1ccccc1F)NCc1ccccc1Cl	/	-12.7%	-2.8%	2.0%
CCCOc1ccccc1C1CC(=O)Nc2cc3c(cc21)OCCO3 (stereo not drawn)	-1.8%	22.4µM*	-8.1%	-6.1%
CCOc1ccc(-c2nc(CSCC(=O)NCc3ccc(Cl)cc3)c(C)o2)cc1	/	?	-1.9%	-18.0%
CC(C)Oc1ccc(CNC(=O)C2CCN(c3nc4ccccc4nc3C(F)(F)F)CC2)cc1	/	?	-7.2%	2.8%
C=C1C(=O)[C@@]23[C@H](O)C[C@@H]4C(C)(C)CC[C@H](O)[C@@]4(C)[C@@H]2CC[C@@H]1[C@H]3O	2.5%	?	-3.0%	20µM*
CC1(C)CC(=O)C(N=Nc2cc(C(F)(F)F)ccc2Cl)=C(O)C1	12.4%	-4.6%	-4.2%	-0.8%
COc1cccc(CNC(=O)CSc2nc3ccccc3nc2Cc2ccc(C)cc2)c1OC	/	-6.5%	-5.1%	-2.5%
COc1cccc(-n2c(SCC(=O)N3CCCc4ccccc43)nc3c([nH]c4ccccc43)c2=O)c1	/	-23.5%	-3.5%	1.8%
COc1ccc(/C=C/C(=O)O)cc1S(=O)(=O)NCc1ccco1	2.9%	-0.1%	-0.7%	?
SMILES	RE007 growth inh	FMDV inh	TbPYK inhibitor	Sm TGR inh
CCOC(=O)c1sc2nc(-c3ccco3)c3c(c2c1N)CC(C)(C)OC3	-29.2%	?	?	0.891µM*
O=C(NC1(C(F)(F)F)NC(=O)N(Cc2ccccc2)C1=O)c1cccnc1 (stereo not drawn)	1.1%	-23.3%	5.0%	2.0%
COc1cc(CNc2ncc(-c3ccc(Br)cc3)n2C)cc(OC)c1O	-11.4%	-8.6%	2.6%	15.8µM*
Cc1ccnc(NC(c2ccccc2O)c2oc(CO)cc(=O)c2O)c1 (stereo not drawn)	-13.9%	13.0%	-5.6%	1.78µM*
COC(=O)[C@H](C)NC(=O)Nc1ccc(S(N)(=O)=O)cc1	0.0%	/	-9.4%	-5.9%
COCCn1c(CN2CCN(C(c3ccccc3)c3ccccc3)CC2)nc2c1c(=O)n(C)c(=O)n2C	12.0%	-17.4%	-7.8%	-13.6%
O=C(Nc1cccnc1Cl)c1ccc2c(Cl)c3c(nc2c1)CCC3	-8.0%	-63.3%	0.5%	0.8%
FC(F)(F)c1ccc2c(c1)N(CCCN1CCN(CCCl)CC1)c1ccccc1S2	26.9%	11.2µM*	-12.2%	-29.6%
Cc1ccc(C(=O)NCCc2nnc3n2CCN(Cc2ccc4ccccc4c2)CC3)c(C)c1	/	-12.2%	/	/
O=C1ON=C(c2ccccc2)/C1=C/c1ccc(O)c(O)c1	/	?	-29.4%	5.01µM*
COc1cc(C(C)=O)ccc1OCCCN1CCC(c2noc3cc(F)ccc23)CC1	/	/	-6.9%	/
COc1ccc(N2CCN(C(=O)CCCn3c(=O)[nH]c4ccsc4c3=O)CC2)cc1	5.6%	-16.0%	-4.3%	-34.6%
COc1ccc(C(=O)CCN2CCN(c3ccc(OC)cc3)CC2)cc1	?	-5.8%	5.9%	0.0%
Cc1ccccc1CN1CCc2nc(Nc3ccc4c(c3)OCCO4)ncc2C1	/	?	3.8%	9.2%
O=C(NCc1ccccc1)NC1COc2ccccc2C1 (stereo not drawn)	/	26.2%	-5.4%	1.9%
O=C1CC(c2ccccc2)Cc2[nH]c(=O)c(C(=O)Nc3ccc(OC(F)(F)F)cc3)cc21 (stereo not drawn)	/	-12.1%	3.2%	-2.5%
N#Cc1c(N)n(-c2ccccc2)c(=O)c2cc([N+](=O)[O-])ccc12	5.4%	-14.7%	2.9%	/
COc1ncc2nc(CCc3ccccc3)c(=O)n(C3CC3)c2n1	/	11.2%	2.1%	/
O=C(NC1(C(F)(F)F)Oc2ccccc2O1)N1CCC2(CC1)OCCO2	3.3%	7.3%	-12.1%	17.8µM*
O=C1CCN(Cc2cccn2-c2ccccn2)CCN1Cc1ccccc1C(F)(F)F	/	0.0%	/	/
COc1ccc(Cn2c(C)ccc2C)cc1	-3.2%	-21.0%	-1.1%	31.6µM*
Cc1[nH]c2ccccc2c1C(c1ccncc1)N1CCC(C)CC1 (stereo not drawn)	-2.8%	-28.0%	-7.7%	2.51µM*
O=C(O)Cc1sc(-c2ccccc2Cl)nc1-c1ccccc1	-1.7%	3.0%	-5.4%	-3.3%
Cc1ccc(C)c(CN2C(=O)c3ccccc3Sc3ccc(C(=O)NCc4cccs4)cc32)c1	/	-4.3%	4.8%	4.2%
Cc1ccc(S(=O)(=O)N2CCCCC2C(=O)NCc2ccco2)cc1 (stereo not drawn)	7.9%	-4.7%	-2.9%	20µM*
C#CCNC(=O)C1=C[C@H](c2ccccc2)[C@@H](CCCO)[C@H](OCC)O1	-3.1%	-21.5%	1.7%	20µM*
O=C(/C=C/c1c(Cl)cccc1Cl)n1cccn1	-26.0%	-19.0%	3.0%	17.8µM*
COCCCNC(=O)c1c(NC(=O)c2nc(S(C)(=O)=O)ncc2Cl)sc2c1CCCC2	/	-18.0%	0.7%	5.62µM*
